A selection follows.
TNAP pNPP inh: blocks human TNAP p-nitrophenol release | purified TNAP, pNPP hydrolysis, absorbance 405 nm | 21,000 tested, under 10 active | inhibition, % at 20 µM;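 note: 0% = DMSO only wells and 100% = 1 mM levamisole wells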
Target sequence (P05186 whole entry, looked up): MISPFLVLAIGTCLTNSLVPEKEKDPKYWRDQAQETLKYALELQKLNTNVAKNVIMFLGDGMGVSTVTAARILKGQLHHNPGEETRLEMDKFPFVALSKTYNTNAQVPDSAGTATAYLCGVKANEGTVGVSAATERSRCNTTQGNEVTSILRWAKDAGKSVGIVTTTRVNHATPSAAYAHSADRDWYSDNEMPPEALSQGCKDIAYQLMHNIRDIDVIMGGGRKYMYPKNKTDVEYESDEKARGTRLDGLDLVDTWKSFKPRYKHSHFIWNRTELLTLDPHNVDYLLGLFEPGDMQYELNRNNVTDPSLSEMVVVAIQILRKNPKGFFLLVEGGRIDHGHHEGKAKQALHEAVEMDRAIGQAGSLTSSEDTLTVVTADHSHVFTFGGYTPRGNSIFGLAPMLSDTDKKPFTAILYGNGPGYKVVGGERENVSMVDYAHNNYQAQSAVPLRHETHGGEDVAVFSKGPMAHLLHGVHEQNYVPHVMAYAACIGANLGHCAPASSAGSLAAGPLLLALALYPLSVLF
TNAP inh Pi: human TNAP inhibition, phosphate detection; purified TNAP, pNPP, malachite green phosphate absorbance; inhibition, % at 20 µM; 21,000 tested, under 10 active; AID 614
Numbers without * were called inactive.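 Rule for the calls: active = inhibition above 50% at the 20 µM single-dose screen; inactive = the rest.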

SMILES	TNAP pNPP inh	TNAP inh Pi
Nc1cc(N)nc(SCc2cc(=O)oc3cc4c(cc23)CCC4)n1	4	17
CCOc1ccccc1-n1c(SCC(=O)N(CC)CC)nnc1-c1ccccn1	6	10
COc1ccccc1NC(=O)Nc1ccc2c(c1)OCCO2	3	4
CCc1nnc(NC(=O)CCC(=O)NC2CCCCC2)s1	8	-4
CCCCCCOc1ccc(C(=O)n2cnc(N)n2)cc1	4	10
O=C(CN1C(=O)c2ccccc2S1(=O)=O)N1CCN(c2ccccc2)CC1	0	0
N#Cc1c(NC(=O)c2ccc(Cn3cc(Br)cn3)o2)sc2c1CCCCCC2	4	6
CCOC(=O)C(CC)Sc1nc2c(c(=O)[nH]c(=O)n2C)n1CCc1ccccc1 (stereo not given)	6	8
O=C(Nc1sc2c(c1C(=O)NC1CC1)CCCCCC2)c1ccco1	-6	-4
O=C(CCC1CCCCC1)Nc1ncn[nH]1	12	0
Cc1sc2ncnc(N3CCCCC3C)c2c1C (stereo not given)	8	16
CCCCCOC(=O)C(C)c1c(C)[nH]c(=S)[nH]c1=O (stereo not given)	2	4
O=C(CCCCCN1C(=O)CCC1=O)Nc1ccc(Br)cc1F	6	20
COC(=O)CN(c1ccccn1)S(=O)(=O)c1ccccc1	8	11
COc1ccc(N2CCN(c3nc(NC(C)(C)C)nc(N4CCCCC4)n3)CC2)cc1	1	14
Cc1c(/C(O)=C2/C(=O)C(=O)N(CCCN3CCOCC3)C2c2ccncc2)cnn1-c1ccccc1 (stereo not given)	0	0
O=C(O)c1cc(S(=O)(=O)NCc2ccco2)c(Cl)cc1Cl	6	4
COCCSc1ccccc1C(=O)NCCCn1ccnc1	4	1
c1coc(CNc2nc3ccccc3n2CCN2CCOCC2)c1	1	8
Cc1ccc(NC(=O)N2CCC(O)(c3ccc(Cl)cc3)CC2)cc1	-9	-4
COc1cccc(C(=O)NCC2CCN(c3ccc(S(=O)(=O)N4CCOCC4)cc3)CC2)c1	4	-11
O=C(OC(C(=O)NCC1CCCO1)c1ccccc1F)c1ccco1 (stereo not given)	2	10
CCOC(=O)CNC(=O)c1ccc2c(c1)OCCO2	4	13
C=CCN(C(=O)CCC(=O)O)C1CC(=O)N(c2ccc(OCCC)cc2)C1=O (stereo not given)	3	7
N#Cc1c(NC(=O)CSCC(=O)O)sc2c1CCCC2	3	16
SMILES	TNAP pNPP inh	TNAP inh Pi
COc1ccc(Oc2ncnc3c2ncn3Cc2ccccc2)cc1	3	15
CCOc1ccc(NC(=O)CSC2=C(C#N)C(c3ccc4c(c3)OCO4)CC(=O)N2)cc1 (stereo not given)	3	8
COC(=O)c1cccc(NC2CC(=O)N(c3ccc(OC)c(OC)c3)C2=O)c1 (stereo not given)	-2	-19
CCOC(=O)NC1(C(F)(F)F)C(=O)N(Cc2ccccn2)C2=C1C(=O)CC(C)(C)C2 (stereo not given)	1	4
COc1ccc(-n2cnnc2SCc2cnc(-c3ccccc3)s2)cc1	0	0
CC(OC(=O)c1cccs1)C(=O)NCc1cccs1 (stereo not given)	6	14
Oc1ccc(N2CCN(C(c3cccs3)c3nnnn3CCc3ccccc3)CC2)cc1 (stereo not given)	3	6
CCOc1ccccc1Nc1nc(N)nc(CSc2nncn2C)n1	8	12
COc1cccc(NC(=O)N2CCCC2C(=O)NCC(C)C)c1 (stereo not given)	0	0
Cc1ccc(S(=O)(=O)/N=C(\CN2CCCCC2)N2CCOCC2)cc1	4	8
COc1ccc(CNc2ccc(S(N)(=O)=O)cc2)c(OC)c1OC	-1	2
CN(C)CCN(C)Cc1ccc2c(c1)Cc1ccccc1-2	-2	6
OC(C#CCN1CCOCC1)(c1ccccc1)C1CC1 (stereo not given)	-7	-1
Nc1cccc(C(=O)Nc2ccco2)c1	6	10
COc1ccc(Cc2nnc(SCC(=O)Nc3nc(C)cs3)o2)cc1	0	8
CS(=O)(=O)N(CC(=O)NCC1CCCO1)Cc1ccc(Cl)cc1 (stereo not given)	1	6
c1ccc(-c2nnc3sc(-c4cc5ccccc5o4)nn23)cc1	-3	5
O=C(Nc1nc(-c2ccccc2)ns1)c1cccs1	0	0
CC1(C)CC(=O)C(C=NCCN2CCN(C(=O)CC3CCCC3)CC2)=C(O)C1	1	11
CCOC(=O)N1CCC(Nc2ncnc3c2cnn3-c2ccccc2)CC1	7	12
O=C(COc1ccccc1)Nc1ccc2c(c1)nc1n2CCOC1	4	7
CCCOc1ccc2c(C)c(CC(=O)OC)c(=O)oc2c1	5	11
Cc1cc(C)n(-c2nc(SCC(=O)NCC3CCCO3)c3c4c(sc3n2)CCCC4)n1 (stereo not given)	4	-11
CCCC1C(c2ccco2)NC(c2ccco2)CC1(C)O (stereo not given)	0	11
COc1ccccc1Cn1c(CCCO)nc2ccccc21	2	3
O=C1CSC2(CCCCC2)N1CCO	-4	-2
COc1ccc(-n2nnnc2SCC(=O)Nc2cccc(NC(C)=O)c2)cc1OC	1	4
N=c1ccn(Cc2ccc(Cl)cc2)cc1	6	8

Compound activity from PubChem BioAssay.
